Measurements from article PMC12864922, “TDP-43 directly inhibits mRNA accumulation in neurites through modulation of mRNA stability”.
Whole data set: some 9,900 sequences, median “r (bound/input frequency ratio)” near 0.7, cut for the highest 2% near 6.5. Only a selection was taken, and the highest values are over-represented in it overall.

B1: ENSMUSG00000004113.29|Cacna1b (ssRNA)
RNA: GGGAGUUCUACAGUCCGACGAUCGCUUCGAUAUCCGCAUGCUACACUCACCUUUGAAGAGGCAGUGGCCACCAACUCUGGCCGCUCCUCCAGGACUUCCUAUGUGUCCUCCCUCACUUCCCAAUCCCACCCUCUCCGCCGUGUACCCAAUGGCUAUCACUGCACUUUGGGACUCAGCACUGGCGUCCGGGCGCGGCACAGCUACCACCACCCCGAUCAGGACCACUGGUGCUAGCUGCACCACGACCACCCAUGUACCAGCUCCAUGGGUGAGGGUUCCAGUUGAUGAGUUUUAUCAUCCGCUCUCUUGCGGUCGCACUAGUGUGGAAUUCUCGGGUGUCAAGG
B2: ENSMUSG00000034801.222|Sos2 (ssRNA)
RNA: GGGAGUUCUACAGUCCGACGAUCGCUUCGAUAUCCGCAUGCUAUGUAAGUCUGGAACAAAAGUGUCUUAUGGCAUAAGAACCAACUGCCAUUGUCAAACCUAUUAACUGUCUUUAAUCUCGUGUUAACUGAAAUUUUUGAAAAGUUUUUCCAGAUUAGUAAUAUUUAAACAGAAAAUACUUUAAAAAGCUUUAUUAAAUUUUUUAAUCAGGAUAAAGCUUUGCCAUUUGGAUACUAUCAUUCAAAGUGAUCAAGGUAUGUAUGUUAUGCUGAUAGUGCAGUAGCAGCCAUUGUAAAGUAGCCACUCUUGCGGUCGCACUAGUGUGGAAUUCUCGGGUGUCAAGG
B3: ENSMUSG00000061578.107|Ksr2|134:138;220:225 (ssRNA)
RNA: GGGAGUUCUACAGUCCGACGAUCGCUUCGAUAUCCGCAUGCUAGGCCUCUCUGGGGACCAGUCCCUGGCCUUCACCCUUCUCCCAUUUUGUAAGAACACUGUUCUAACUCACCUCAUGCCCACGCUACCCUGGGCAACUGGAGAACACCAUAGCGUUUCAGCUGAUGUGACAUUUGCACACACCUUUACCAGUUCACCAUCAUUCAUGGCUUCCCCCAAAGUCCCGAGUCCUGAGAACCGGGGCUGUGGCAAGAGAGUUCUGCACACAUCUCUCUGUGGGGCUAGCAAUGCCGGGGUUAAGUUCUCUUGCGGUCGCACUAGUGUGGAAUUCUCGGGUGUCAAGG
B4: ENSMUSG00000031028.253|Tub (ssRNA)
RNA: GGGAGUUCUACAGUCCGACGAUCGCUUCGAUAUCCGCAUGCUAAGCUCUUGCCUGUGUGCCAUCUGUGAGAAGCUUCUUGGAGCUGAGACACCAGAGGGAAGCAAAGAGCAUUUAGACAUUGCUUUUUGCUUUGAAAUAGAUAUGUUUGGAAACGCUAAGUAGAAGUUUAAAAAGUAGAGUCAUGUAGAGUCAUGCUUUGAAUAUGUGGGUCAUGCUUUAGAUAUGAAGAGGCUAUGCAGGUAAGGAGGCUGGAUUGAUGUAAAUGGAAGUAGUACUUUAAGAAAGCUCUAGAUUUCCCAGGUCUCUUGCGGUCGCACUAGUGUGGAAUUCUCGGGUGUCAAGG
B5: ENSMUSG00000031028.56|Tub|187:199;217:221 (ssRNA)
RNA: GGGAGUUCUACAGUCCGACGAUCGCUUCGAUAUCCGCAUGCUACCAAGGUCAACACACAUGCCCAGUCCUGGGUCAGUCCCCUGCUGCAGUGGUGUUAUCACACCGGAAAGCCUCUUCACCUGGAGGUACAGAGGGAGAGGAAGCACAAGCCUGGCUGCUGUGGCUCAGCCAUCCACUCAGCCUACGAGUCAGAGACAGUGGGUGUCCCGGGAAGCAGGGGUACAGUGACACACACACAUACUACAGGGCACUCAAGCUCAUACUAGAAAAAGCUCUGGUGGUCAGCAGAAAGCACUCCCACUCUCUUGCGGUCGCACUAGUGUGGAAUUCUCGGGUGUCAAGG
B6: ENSMUSG00000043670.83|Diras1 (ssRNA)
RNA: GGGAGUUCUACAGUCCGACGAUCGCUUCGAUAUCCGCAUGCUAAUCCCAGUCAGGCCCAGAGAGGUUACCUUGCCUCUCCAUCUCUGUCCCUGUGUGCCCAGCCAUGCCCACUGUCCCUGUCCCUCACAUUCUAUCACUGUGACCUCUGGGGAGUGCCCAUUGACCUCAUCUUCCUUCACUAAUAUCUUAUUUCUUUCACCUGAUCCUGUCCUUUCCCCGUGACCUCUGACCUGUGGCCUUCCCUGGGUCCAGAACACCCCUGUCCUCUCCUGUCUGCACACCAGGGUGGAUGGGCCCGAGGGCUCUUGCGGUCGCACUAGUGUGGAAUUCUCGGGUGUCAAGG
B7: ENSMUSG00000028439.194|Fam219a (ssRNA)
RNA: GGGAGUUCUACAGUCCGACGAUCGCUUCGAUAUCCGCAUGCUAAGCCUAUCUGUCCAGGGAACCAGAUUGGUGUCCGAGAUGAGGAAAUGGCUGUGGCCUGGGAAAUCAGUGAGAGGCCGCUUGGGAAUGAGAAUGCAGUGGACUGAAAGCACAGCCUGGCCAUCUGGAACCUGGGUUCUGGUCCCAGCCUCGGCAUUCUCCCUGAGCUCCUAAGCAAUUCCCAGGCUUCUCUAGGGCUUCAGUUCUCACAACUGGAAAAUAAAGAGUAGCUGACAUCACCGACAGAGUCUUUUCAUACCAGACUCUUGCGGUCGCACUAGUGUGGAAUUCUCGGGUGUCAAGG
B8: ENSMUSG00000031028.89|Tub (ssRNA)
RNA: GGGAGUUCUACAGUCCGACGAUCGCUUCGAUAUCCGCAUGCUAGUACAGGGCACUCAAGCUGUAUGUAGAAAAAGCUCUGGUGGUCAGCAGAAAGCACUCCCACUUCAAAAGGGCCCAUUAGGCCCAAAGGGGGUUAGGAGUGGUAGGGAUAGGUGCGUGGCAGGUCCCUGCUAGGAUUGCAGGGGCCUGGCCAUGUGUAUUAGCUGGAGGCUUAGAAUGCUAGCUCAUUUGUUGCUACAGAUUUGCCCAGUGCUUGCACACGUAAGAACCCAGCUCUCAAGGCCAAAUAUCUGAGUGGAUGGCUCUUGCGGUCGCACUAGUGUGGAAUUCUCGGGUGUCAAGG
B9: ENSMUSG00000034801.36|Sos2 (ssRNA)
RNA: GGGAGUUCUACAGUCCGACGAUCGCUUCGAUAUCCGCAUGCUAGCAGAAUUCAAGCCCUCUCUUACCAAAGCUGCCACCAAAGACUUACAAACGGGAGCUUUCCCACCCGCCACUGUAUAGACUGCCUCUGCUGGAAAAUGCAGAAACUCCUCAAUGACCUUGGCCAUAUGUAGUCAUUGACACUGGAAUAGUAUUUGUAAAGGUUUUUAAUUUAUUCAAAAAGACAUAGUAUUUUAGUACUUUUUACAGAAAUGCUACUGAUUAAAUAAGCUCUUAAGAAUUAGUAAACUUGUUGGAUGGCACUCUUGCGGUCGCACUAGUGUGGAAUUCUCGGGUGUCAAGG
B10: ENSMUSG00000043670.328|Diras1 (ssRNA)
RNA: GGGAGUUCUACAGUCCGACGAUCGCUUCGAUAUCCGCAUGCUAUAGCCAGCCCAGGGCCCCCACAGCUGCCACCUGCUCCCAAGCCCCGGGAGUGGCUCCUGGCUGGACAGGGGGUCACAGCCCUUUCUCAGGGACACACCCUGAUAGCACAAUCUCUGGGCCACCCCAGGCUUCUCCUGGCUGGCCUUGCCCAUCCUGGGGAGAACCGGGCUGGGUGGCAGGGGAGGCCGGAGCCCACCCUGGCUGCUGGCCAACCUGCCCAGGCAUCUCUGGUGCUGGGGACCCCGCCAGGCCUCGCUUGCCUCUUGCGGUCGCACUAGUGUGGAAUUCUCGGGUGUCAAGG
B11: ENSMUSG00000043670.182|Diras1 (ssRNA)
RNA: GGGAGUUCUACAGUCCGACGAUCGCUUCGAUAUCCGCAUGCUAGGCUCUGACAGAAUCUGAGCCUCUUUGCUGGUCAUGUGUACUCUGGAGACUGUCCCCCAUGUCUGCCCUGAGUUACGGAGCCCCUGUGGUAUCUGCGAGACUGUCCAGGAGACUUGAGUGGCUCCUGGGCCUGUGUCCCACCCAGAUGAGGGUGACUUAGAAUUCUGUGUUUAUGUGCCUGUGUGUGUGGAUGGGUGUGUGUCUGUCUUGGGAUGGGGUGUUCUUGCACCACUUUGUGUUCUUAGUGAGACCACAGUGUACUCUUGCGGUCGCACUAGUGUGGAAUUCUCGGGUGUCAAGG
B12: ENSMUSG00000043670.176|Diras1 (ssRNA)
RNA: GGGAGUUCUACAGUCCGACGAUCGCUUCGAUAUCCGCAUGCUAUGUGUGCGGUGAUAGGACUAGUGGCUGCUGCCCUAGGGCUCUGACAGAAUCUGAGCCUCUUUGCUGGUCAUGUGUACUCUGGAGACUGUCCCCCAUGUCUGCCCUGAGUUACGGAGCCCCUGUGGUAUCUGCGAGACUGUCCAGGAGACUUGAGUGGCUCCUGGGCCUGUGUCCCACCCAGAUGAGGGUGACUUAGAAUUCUGUGUUUAUGUGCCUGUGUGUGUGGAUGGGUGUGUGUCUGUCUUGGGAUGGGGUGUUCUCUCUUGCGGUCGCACUAGUGUGGAAUUCUCGGGUGUCAAGG
B13: ENSMUSG00000043670.175|Diras1 (ssRNA)
RNA: GGGAGUUCUACAGUCCGACGAUCGCUUCGAUAUCCGCAUGCUAAGUCCCUGUGUGCGGUGAUAGGACUAGUGGCUGCUGCCCUAGGGCUCUGACAGAAUCUGAGCCUCUUUGCUGGUCAUGUGUACUCUGGAGACUGUCCCCCAUGUCUGCCCUGAGUUACGGAGCCCCUGUGGUAUCUGCGAGACUGUCCAGGAGACUUGAGUGGCUCCUGGGCCUGUGUCCCACCCAGAUGAGGGUGACUUAGAAUUCUGUGUUUAUGUGCCUGUGUGUGUGGAUGGGUGUGUGUCUGUCUUGGGAUGGGGCUCUUGCGGUCGCACUAGUGUGGAAUUCUCGGGUGUCAAGG
B14: ENSMUSG00000043670.181|Diras1 (ssRNA)
RNA: GGGAGUUCUACAGUCCGACGAUCGCUUCGAUAUCCGCAUGCUACCCUAGGGCUCUGACAGAAUCUGAGCCUCUUUGCUGGUCAUGUGUACUCUGGAGACUGUCCCCCAUGUCUGCCCUGAGUUACGGAGCCCCUGUGGUAUCUGCGAGACUGUCCAGGAGACUUGAGUGGCUCCUGGGCCUGUGUCCCACCCAGAUGAGGGUGACUUAGAAUUCUGUGUUUAUGUGCCUGUGUGUGUGGAUGGGUGUGUGUCUGUCUUGGGAUGGGGUGUUCUUGCACCACUUUGUGUUCUUAGUGAGACCACCUCUUGCGGUCGCACUAGUGUGGAAUUCUCGGGUGUCAAGG
B15: ENSMUSG00000043670.180|Diras1 (ssRNA)
RNA: GGGAGUUCUACAGUCCGACGAUCGCUUCGAUAUCCGCAUGCUACUGCUGCCCUAGGGCUCUGACAGAAUCUGAGCCUCUUUGCUGGUCAUGUGUACUCUGGAGACUGUCCCCCAUGUCUGCCCUGAGUUACGGAGCCCCUGUGGUAUCUGCGAGACUGUCCAGGAGACUUGAGUGGCUCCUGGGCCUGUGUCCCACCCAGAUGAGGGUGACUUAGAAUUCUGUGUUUAUGUGCCUGUGUGUGUGGAUGGGUGUGUGUCUGUCUUGGGAUGGGGUGUUCUUGCACCACUUUGUGUUCUUAGUGACUCUUGCGGUCGCACUAGUGUGGAAUUCUCGGGUGUCAAGG
B16: ENSMUSG00000043670.177|Diras1 (ssRNA)
RNA: GGGAGUUCUACAGUCCGACGAUCGCUUCGAUAUCCGCAUGCUACGGUGAUAGGACUAGUGGCUGCUGCCCUAGGGCUCUGACAGAAUCUGAGCCUCUUUGCUGGUCAUGUGUACUCUGGAGACUGUCCCCCAUGUCUGCCCUGAGUUACGGAGCCCCUGUGGUAUCUGCGAGACUGUCCAGGAGACUUGAGUGGCUCCUGGGCCUGUGUCCCACCCAGAUGAGGGUGACUUAGAAUUCUGUGUUUAUGUGCCUGUGUGUGUGGAUGGGUGUGUGUCUGUCUUGGGAUGGGGUGUUCUUGCACCCUCUUGCGGUCGCACUAGUGUGGAAUUCUCGGGUGUCAAGG

The binders below were run against TDP-43 (Homo sapiens, UniProt Q13148 1-414) (assay: RNA Bind-n-Seq with designed 260-mer pool; 25 mM Tris-HCl, 150 mM KCl, 3 mM MgCl2, BSA (printed 500 mg/mL), 20 units/mL SUPERase IN; pH not stated; 500 nM RNA pool, 1 h, 4 C; TDP-43 5, 50, 500 nM; high values mean tight binding). Settings: protein: recombinant; tags: SBP (GST cleaved off with PreScission; pGEX-GST-SBP).
TDP-43, sequence (Q13148 whole entry): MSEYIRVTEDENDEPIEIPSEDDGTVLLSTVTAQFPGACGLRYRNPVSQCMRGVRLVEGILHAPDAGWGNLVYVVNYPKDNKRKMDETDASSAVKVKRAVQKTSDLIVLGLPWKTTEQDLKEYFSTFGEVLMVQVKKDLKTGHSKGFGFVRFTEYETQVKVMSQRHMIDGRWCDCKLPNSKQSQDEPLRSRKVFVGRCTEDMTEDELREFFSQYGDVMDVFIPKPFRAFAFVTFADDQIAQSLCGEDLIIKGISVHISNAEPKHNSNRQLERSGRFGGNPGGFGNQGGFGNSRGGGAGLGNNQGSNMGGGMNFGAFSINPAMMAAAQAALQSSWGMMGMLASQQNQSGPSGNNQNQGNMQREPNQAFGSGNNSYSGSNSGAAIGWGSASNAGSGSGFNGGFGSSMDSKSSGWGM
Method in brief: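 For each oligo, R gives binding as its mapped-read-normalized abundance after pulldown divided by its abundance in input. Bead-captured SBP-tagged TDP-43 (5, 50 or 500 nM) was incubated with 500 nM of an in vitro-transcribed 260-nt 3′ UTR oligo pool for 1 h at 4 °C in 25 mM Tris-HCl, 150 mM KCl, 3 mM MgCl2, BSA and SUPERase IN on streptavidin beads. Washed, biotin-eluted RNA was reverse transcribed, PCR-amplified and sequenced.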
With B1 the binding signal was 0.399 R (bound/input frequency ratio). In the case of B2, the binding signal is reported as 0.0419 R (bound/input frequency ratio). With B3 the binding signal was 0.895 R (bound/input frequency ratio). B4 was tested, and the binding signal was 2.03 R (bound/input frequency ratio). B5 was tested, and the binding signal was 1.06 R (bound/input frequency ratio). B6 was tested, and the binding signal was 2.21 R (bound/input frequency ratio). For B7, the binding signal was 0.186 R (bound/input frequency ratio). In the case of B8, the binding signal is reported as 4.96 R (bound/input frequency ratio). With B9 the binding signal was 0.12 R (bound/input frequency ratio). B10 was tested, and the binding signal was 0.177 R (bound/input frequency ratio). B11 was tested, and the binding signal was 5.77 R (bound/input frequency ratio). B12 was tested, and the binding signal was 6.8 R (bound/input frequency ratio). B13 was tested, and the binding signal was 6.15 R (bound/input frequency ratio). With B14 the binding signal was 6.26 R (bound/input frequency ratio). With B15 the binding signal was 6.66 R (bound/input frequency ratio). With B16 the binding signal was 6.1 R (bound/input frequency ratio).
